Results published in the supplement of paper PMC7393113.
± gives the standard deviation of the averaged measurements.

Test system: iBMDM (immortalised mouse bone-marrow-derived macrophages), LPS-stimulated
Assay: mitochondrial superoxide (MitoSOX fluorescence) fold increase over unstimulated control; higher = more LPS-induced mitochondrial ROS (less inhibition)
Conditions: inhibitor concentration: 500 nM, LPS: 100 ng/ml
In short: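 Immortalised mouse bone-marrow-derived macrophages were seeded in triplicate in black 96-well plates and moved to phenol-red-free 1% FCS/DMEM for 20 h. They were pretreated 30 min with kinase inhibitors (500 nM), loaded with 1 μM MitoSox for 10 min, then given LPS (100 ng/ml). Fluorescence (excitation/emission 510/580 nm, ClarioStar plate reader) was read every 60 min for 4 h. Mitochondrial superoxide is fold induction over untreated control macrophages, averaged over three replicates.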

Structure (SMILES) | mitochondrial superoxide (time after LPS: 1 h) | mitochondrial superoxide (time after LPS: 2 h) | mitochondrial superoxide (time after LPS: 4 h)
COc1c(C)c(C(=O)c2ccc(N)c(C(=O)O)c2)n2ccccc12 | 1.19 ± 0.076 | 1.26 ± 0.036 | 1.32 ± 0.062
CCC(=O)Nc1cccc(Oc2nc(Nc3ccc(N4CCN(C)CC4)cc3OC)ncc2Cl)c1 | 1.39 ± 0.084 | 1.51 ± 0.091 | 1.79 ± 0.061
OCCn1cc(-c2cnc3nnn(Cc4ccc5ncccc5c4)c3n2)cn1 | 1.37 ± 0.059 | 1.41 ± 0.018 | 1.498 ± 0.0039
O=C1NCCc2[nH]c(-c3ccncc3)cc21 | 1.31 ± 0.054 | 1.41 ± 0.039 | 1.63 ± 0.06
Cc1ccc(C(=O)Nc2ccc(CN3CCN(C)CC3)c(C(F)(F)F)c2)cc1C#Cc1cnc2cccnn12 | 1.08 ± 0.068 | 1.13 ± 0.014 | 1.23 ± 0.048
CC(C)(C)c1cnc(CSc2cnc(NC(=O)C3CCNCC3)s2)o1 | 1.32 ± 0.035 | 1.43 ± 0.017 | 1.5 ± 0.14
C=CC(=O)Nc1ccc2ncnc(Nc3cccc(Br)c3)c2c1 | 1.12 ± 0.053 | 1.29 ± 0.027 | 1.3 ± 0.061
Cc1[nH]c(/C=C2\C(=O)Nc3ccc(S(=O)(=O)N(C)c4cccc(Cl)c4)cc32)c(C)c1C(=O)N1CCN(C)CC1 | 1.33 ± 0.11 | 1.4 ± 0.15 | 1.67 ± 0.27
Cc1ccc(-c2nn(C(C)(C)C)c3ncnc(N)c23)cc1 | 1.18 ± 0.043 | 1.22 ± 0.055 | 1.34 ± 0.046
Nc1ncnc2c1c(-c1cccc(OCc3ccccc3)c1)cn2C1CC(CN2CCC2)C1 (configuration not stated) | 1.36 ± 0.069 | 1.48 ± 0.037 | 1.63 ± 0.029
Cc1nc(N)sc1-c1ccnc(Nc2ccc(N3CCOCC3)cc2)n1 | 1.49 ± 0.063 | 1.55 ± 0.023 | 1.7 ± 0.02
O=P(O)(O)C(O)(Cn1ccnc1)P(=O)(O)O [Zoledronic Acid] | 1.27 ± 0.02 | 1.29 ± 0.085 | 1.4 ± 0.16
CS(=O)(=O)c1ccc(-c2cnc(N)c(C(=O)Nc3ccccc3)n2)cc1 | 1.23 ± 0.053 | 1.46 ± 0.052 | 1.6 ± 0.078
C=CC(=O)Nc1cccc(Nc2nc(Nc3ccc(OCCOC)cc3)ncc2F)c1 | 1.17 ± 0.03 | 1.24 ± 0.072 | 1.29 ± 0.019
COc1ccc(COc2cc3oc(=O)c4cc(C(C)O)ccc4c3cc2OC)cc1 (configuration not stated) [Palomid 529 (P529)] | 1.1 ± 0.049 | 1.25 ± 0.08 | 1.41 ± 0.05
CC1(C)CNc2cc(NC(=O)c3cccnc3NCc3ccncc3)ccc21 [Motesanib Diphosphate (AMG-706)] | 1.55 ± 0.066 | 1.63 ± 0.12 | 1.71 ± 0.053
Cc1cc(C(=O)NOCCO)c(Nc2ccc(I)cc2F)n(C)c1=O | 1.05 ± 0.042 | 1.25 ± 0.092 | 1.39 ± 0.073

Structure (SMILES) | mitochondrial superoxide (time after LPS: 1 h) | mitochondrial superoxide (time after LPS: 2 h) | mitochondrial superoxide (time after LPS: 4 h)
N#Cc1c(O)c2c(-c3ccc(-c4ccccc4O)cc3)csc2[nH]c1=O | 1.3 ± 0.051 | 1.43 ± 0.023 | 1.52 ± 0.034
CO[C@H]1C[C@@H]2CC[C@@H](C)[C@@](O)(O2)C(=O)C(=O)N2CCCC[C@H]2C(=O)O[C@H]([C@H](C)C[C@@H]2CC[C@@H](O)[C@H](OC)C2)CC(=O)[C@H](C)/C=C(\C)[C@@H](O)[C@@H](OC)C(=O)[C@H](C)C[C@H](C)/C=C/C=C/C=C/1C [Rapamycin (Sirolimus)] | 1.7 ± 0.07 | 1.7 ± 0.094 | 1.7 ± 0.033
COc1ccc(-c2cc3c(C)nc(N)nc3n([C@H]3CC[C@H](OCCO)CC3)c2=O)cn1 | 1.37 ± 0.058 | 1.53 ± 0.056 | 1.74 ± 0.049
Cc1ccc(C(=O)Nc2ccc(CN3CCN(C)CC3)c(C(F)(F)F)c2)cc1C#Cc1cnc2[nH]ncc2c1 | 1.42 ± 0.049 | 1.53 ± 0.032 | 1.75 ± 0.062
FC(F)(F)c1ccc(/C=C/c2nc(COc3ccc(CCCCn4ccnn4)cc3)co2)cc1 [Mubritinib (TAK 165)] | 1.06 ± 0.033 | 1.17 ± 0.075 | 1.296 ± 0.0099
Nc1ncnc2c1c(-c1cnc3[nH]ccc3c1)nn2C1CCCC1 | 1.34 ± 0.077 | 1.41 ± 0.079 | 1.57 ± 0.058
CNC(=O)c1nn(C)c2c1C(C)(C)Cc1cnc(Nc3ccc(N4CCN(C)CC4)cc3)nc1-2 | 1.31 ± 0.016 | 1.38 ± 0.086 | 1.64 ± 0.064
O=c1cc(N2CCOCC2)oc2c1ccc1ccccc12 | 1.13 ± 0.049 | 1.11 ± 0.062 | 1.17 ± 0.062
O=C(NOC[C@H](O)CO)c1ccc(F)c(F)c1Nc1ccc(I)cc1F | 1.589 ± 0.0074 | 1.64 ± 0.044 | 1.71 ± 0.083
Cc1cc(C)c(/C=C2\C(=O)Nc3ccccc32)[nH]1 [Semaxanib (SU5416)] | 1.19 ± 0.012 | 1.22 ± 0.029 | 1.3 ± 0.039
Cc1ccccc1-n1c(Cn2nc(-c3cccc(O)c3)c3c(N)ncnc32)nc2cccc(C)c2c1=O | 1.28 ± 0.017 | 1.34 ± 0.033 | 1.42 ± 0.034
COc1ncc(-c2ccc3nccc(-c4ccnnc4)c3c2)cc1NS(=O)(=O)c1ccc(F)cc1F | 1.28 ± 0.049 | 1.42 ± 0.033 | 1.52 ± 0.077
CN1CCN(CCOc2cc(OC3CCOCC3)c3c(Nc4c(Cl)ccc5c4OCO5)ncnc3c2)CC1 [Saracatinib (AZD0530)] | 1.516 ± 0.0097 | 1.63 ± 0.047 | 1.85 ± 0.073
Nc1nc(N)c2nc(-c3cccc(O)c3)c(-c3cccc(O)c3)nc2n1 | 1.18 ± 0.049 | 1.23 ± 0.1 | 1.4 ± 0.12
O=C(NC(NC(=S)Nc1ccc(F)c([N+](=O)[O-])c1)C(Cl)(Cl)Cl)C(c1ccccc1)c1ccccc1 (configuration not stated) | 1.13 ± 0.029 | 1.25 ± 0.031 | 1.37 ± 0.015
CCCNC(=O)Nc1ccc(Oc2ncnc3cc(OC)c(OC)cc23)cc1Cl | 1.15 ± 0.055 | 1.21 ± 0.066 | 1.22 ± 0.024
Cn1c(=O)c(F)c(Nc2ccc(I)cc2F)c2c(=O)n(C[C@@H](O)CO)cnc21 | 1.36 ± 0.021 | 1.39 ± 0.028 | 1.51 ± 0.055
